# Data as given in PubChem BioAssay (NCATS).
# A number with no mark means an inactive call. Records with an inconclusive call do not appear. A call without a number means that no potency is given here. Calls of active or inactive are those of the source. The call rests on the fitted dose curve; in most records, active means well fitted curve in the direction sought with a large enough effect; inconclusive means small, poorly fitted or top-dose-only effect, or another doubt; inactive means no such curve, though single readings can be large; an effect the other way counts as inactive or inconclusive.
# Legend:
# [1] = biological target: Glutathione peroxidase 1 (Homo sapiens) (UniProt P07203); assay: Primary qHTS Assay for Inhibitors of Recombinant Selenoprotein Glutathione Peroxidase 1 (GPX1) (AID 1845191); further: nearly all actives have a fitted effect of over 65% in size
# Glutathione peroxidase 1 (Homo sapiens), sequence (P07203 whole entry, looked up): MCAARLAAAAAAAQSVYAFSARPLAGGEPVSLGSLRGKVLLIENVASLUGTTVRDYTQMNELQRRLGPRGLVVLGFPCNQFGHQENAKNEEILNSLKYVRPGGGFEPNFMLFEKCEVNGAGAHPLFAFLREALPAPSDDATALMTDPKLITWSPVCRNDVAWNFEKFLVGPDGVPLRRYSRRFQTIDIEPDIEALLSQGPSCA
# Procedure, shortened: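 Recombinant GPX1 (10 nM final) was preincubated with compound for 30 min at room temperature, then reacted with 1 mM GSH, 0.5 mM CHP, 0.5 mM NADPH and 100 nM glutathione reductase; NADPH fluorescence (340/450 nm) was read at 0 and 15 min.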
# [2] = biological target: Phospholipid hydroperoxide glutathione peroxidase GPX4 (Homo sapiens) (UniProt P36969); assay: Primary qHTS Assay for Inhibitors of Recombinant Selenoprotein Glutathione Peroxidase 4 (GPX4) (AID 1845192); further: nearly all actives have a fitted effect of over 65% in size; on activity change, negative = inhibition: series mostly up to about 50 µM
# Phospholipid hydroperoxide glutathione peroxidase GPX4 (Homo sapiens), sequence (P36969 whole entry, looked up): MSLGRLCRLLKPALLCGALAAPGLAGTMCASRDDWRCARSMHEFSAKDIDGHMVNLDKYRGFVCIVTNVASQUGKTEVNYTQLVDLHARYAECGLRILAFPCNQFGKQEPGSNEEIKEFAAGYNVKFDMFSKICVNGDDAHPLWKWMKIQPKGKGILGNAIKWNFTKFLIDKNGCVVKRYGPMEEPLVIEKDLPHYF
# Procedure, shortened: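 GR-coupled readout: 100 nM GR, 1 mM GSH, 0.5 mM NADPH; NADPH fluorescence (ex 340/em 450 nm) read at t=0 and after 15 min RT. GPX4 200 nM, preincubated 30 min with compound; substrate 0.5 mM CHP.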
# [3] = biological target: Luciferin 4-monooxygenase (Photinus pyralis) (UniProt P08659); assay: Primary firefly luciferase (FLuc) qHTS assay for identification of artifact compounds. (AID 1845220); further: nearly all actives have a fitted effect of over 60% in size; on activity change, negative = inhibition: series mostly up to about 54 µM
# Procedure, shortened: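 qHTS, 15 min compound preincubation with substrate (10 uM luciferin, 10 uM ATP) at RT, then 10 nM FLuc; 5 min; luminescence; % inhibition vs no-enzyme/DMSO controls, 4-parameter Hill fit.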
# [4] = Primary fluorescence-based thiol-reactive (MSTI) qHTS assay for identification of artifact compounds. (AID 1845221); further: nearly all actives have a fitted effect of over 65% in size; further: potency means the concentration at half of the fitted maximal effect;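 on activity change, negative = thiol reactive: series mostly up to about 54 µM; thiol-reactive compounds lower the probe fluorescence signal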
# Procedure, shortened: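 Curve-fitted percent inhibition (4-parameter Hill) derived from fluorescence, Ex 525/Em 598 nm, scaled with Acetyl-MSTI and MSTI; 1 h incubation at room temperature.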
# [5] = test system: Nanoluciferase (engineered Oplophorus gracilirostris luciferase); assay: Primary Nanoluciferase (NLuc) qHTS assay for identification of artifact compounds. (AID 1845222); further: series mostly up to about 54 µM
# Procedure, shortened: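 Luminescence read-out of secreted NLuc in S16 cell conditioned medium (1:55); compounds tested with 15 min RT preincubation, then Nano-Glo substrate 1:100, 5 min. % inhibition vs no-enzyme and DMSO controls, 4-parameter Hill fit.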
SMILES,Potency [1],Potency [2],Potency [3],Potency [4],Potency [5],"activity change, negative = inhibition [3]","activity change, negative = thiol reactive [4]","activity, negative = inhibition [5]",outcome [3]
C[C@H]1C(=O)N2c3ccccc3[C@@]3(O)C[C@@H]4C(=O)N[C@](C)(c5nc6ccccc6c(=O)n54)N1[C@@H]23,inactive,inactive,inactive,inactive,inactive,,,,
C/C=C/C=C/[C@@H]1O[C@](O)([C@H](CC)C(=O)NC/C=C/C=C(\C)[C@@H](OC)[C@@H](C)C2OC(/C=C/C=C/C=C(\C)C(=O)c3c(O)cc[nH]c3=O)[C@H](O)[C@@H]2O)[C@H](O)[C@H](O)C1(C)C (stereo not given in full),inactive,inactive,inactive,inactive,inactive,,,,
CC[C@H](C)[C@H](NC(=O)[C@H]([C@@H](C)CC)N(C)C(C)=O)C(=O)N[C@H](C(=O)N[C@@H](CC(C)C)C(=O)[C@@]1(C)CO1)[C@@H](C)O,inactive,inactive,inactive,inactive,inactive,,,,
C[C@@H](O)[C@H](NC(=O)c1ccc(C#Cc2ccc(CN3CCOCC3)cc2)cc1)C(=O)NO,inactive,inactive,inactive,inactive,inactive,,,,
C[C@@H]1O[C@@H](O[C@H]2[C@H](O)[C@@H](C(=O)O)O[C@@H](O[C@H]3CC[C@@]4(C)C(CC[C@]5(C)C4CC=C4C6CC(C)(C)CC[C@]6(C(=O)O)CC[C@]45C)C3(C)C)[C@@H]2O[C@@H]2OC[C@@H](O)[C@H](O)[C@H]2O)[C@H](O)[C@H](O)[C@H]1O (stereo not given in full),inactive,inactive,,,,1.83% [at 11.6 µM],129% [at 11.5 µM],0.398% [at 11.6 µM],
CC1OC(OC2CCC3(C)C(CCC4(C)C3CC=C3C5CC(C)(C)CCC5(C(=O)OC5OC(CO)C(O)C(O)C5O)CCC34C(=O)O)C2(C)C)C(O)C(O)C1O (stereo not given),inactive,inactive,inactive,inactive,inactive,,,,
C/C=C1\[C@H](OC2OC(COC3OC(CO)C(O)C(O)C3O)C(O)C(O)C2O)OC=C(C(=O)OC)[C@H]1CC(=O)OCCc1ccc(O)cc1 (stereo not given in full),inactive,inactive,inactive,5.61 µM (active),inactive,,,,
Cc1nc2ccc(Oc3ccc(F)cc3)cc2c(=O)n1C[C@H]1CCCN(C(C)C)C1,inactive,inactive,inactive,inactive,inactive,,,,
CO[C@H]1C[C@@H]2CC[C@@H](C)[C@@](O)(O2)C(=O)C(=O)N2CCCC[C@H]2C(=O)O[C@H]([C@H](C)C[C@@H]2CC[C@H](n3cnnn3)[C@H](OC)C2)CC(=O)[C@H](C)/C=C(\C)[C@@H](O)[C@@H](OC)C(=O)[C@H](C)C[C@H](C)/C=C/C=C/C=C/1C,inactive,inactive,inactive,inactive,inactive,,,,
CC(=O)OC[C@@]12C(=O)C[C@@H](C)[C@]3(C[C@@H](c4ccoc4)O[C@H]3OC(C)=O)[C@H]1CCC[C@]21CO1,inactive,inactive,inactive,inactive,inactive,,,,
OC[C@H]1O[C@@H](O[C@H]2[C@H](OCCc3ccccc3)O[C@H](CO)[C@@H](O)[C@@H]2O)[C@H](O)[C@@H](O)[C@@H]1O,inactive,inactive,inactive,10.3 µM (active),inactive,,,,
CC(=O)N1CCN(Cc2ccc([C@H](C)Nc3nccc(N4C(=O)OC[C@@H]4C(C)C)n3)cc2)CC1,inactive,inactive,inactive,inactive,inactive,,,,
CC(=O)NCC(=O)N1C2CCC1c1cc(Nc3ncc(C(F)(F)F)c(NC4CCC4)n3)ccc12 (stereo not given),inactive,inactive,inactive,inactive,inactive,,,,
C=C1CCC2C(C)(C(=O)O)CCCC2(C)C1CCC(C)CC(=O)O (stereo not given),inactive,inactive,inactive,inactive,inactive,,,,
CN(C)c1ccc2c(c1)OC(N)=C(C#N)C2c1cccc(C(F)(F)F)c1 (stereo not given),inactive,inactive,inactive,2.12 µM (active),inactive,,,,
O=C(O)[C@H](Cc1ccc(Nc2nccc3ccncc23)cc1)NC1=C(Br)C(=O)C12CCCCC2,inactive,inactive,inactive,inactive,inactive,,,,
O=[N+]([O-])c1cccc2[nH]c(CNc3nc(N4CCOCC4)nc4c3ncn4-c3ccsc3)nc12,inactive,inactive,inactive,10.6 µM (active),inactive,,,,
CC1(C)CC[C@@]2(C(=O)O[C@@H]3O[C@H](CO)[C@@H](O)[C@H](O)[C@H]3O)C(C1)C1=CCC3[C@@]4(C)CC[C@@H](O[C@@H]5O[C@H](C(=O)O)[C@@H](O[C@@H]6OC[C@@H](O)[C@H](O)[C@H]6O)[C@H](O[C@@H]6OC[C@](O)(CO)[C@H]6O)[C@H]5O)C(C)(C)C4CC[C@@]3(C)[C@]1(C)C[C@H]2O (stereo not given in full),inactive,inactive,,,,,54.8% [at 11.5 µM],1.29% [at 11.6 µM],inactive [at 11.6 µM]
